Reference: PubChem BioAssay (EPA / NIEHS)
Inconclusive results are not listed. The source made the active and inactive calls. How the source made its calls, unless noted: active means hit-call score of the fitted dose curve at least 0.9, where 1 is the maximum; inconclusive means response in the unintended direction; inactive means score below 0.9.

Experiments:
[1] = target: Peroxisome proliferator-activated receptor gamma (Homo sapiens) (UniProt P37231); experiment: OT_PPARg_PPARgSRC1_0480: Odyssey Thera (OT) 8-hour Protein-Complementation Assay for Peroxisome Proliferator-activated Receptor Gamma / SRC-1 Co-activator (AID 2283387);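 further: nuclear to cytoplasmic split Venus YFP fluorescence ratio reporting PPARg SRC-1 interaction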
Peroxisome proliferator-activated receptor gamma (Homo sapiens), sequence (P37231 whole entry, looked up, the tested form may be a part): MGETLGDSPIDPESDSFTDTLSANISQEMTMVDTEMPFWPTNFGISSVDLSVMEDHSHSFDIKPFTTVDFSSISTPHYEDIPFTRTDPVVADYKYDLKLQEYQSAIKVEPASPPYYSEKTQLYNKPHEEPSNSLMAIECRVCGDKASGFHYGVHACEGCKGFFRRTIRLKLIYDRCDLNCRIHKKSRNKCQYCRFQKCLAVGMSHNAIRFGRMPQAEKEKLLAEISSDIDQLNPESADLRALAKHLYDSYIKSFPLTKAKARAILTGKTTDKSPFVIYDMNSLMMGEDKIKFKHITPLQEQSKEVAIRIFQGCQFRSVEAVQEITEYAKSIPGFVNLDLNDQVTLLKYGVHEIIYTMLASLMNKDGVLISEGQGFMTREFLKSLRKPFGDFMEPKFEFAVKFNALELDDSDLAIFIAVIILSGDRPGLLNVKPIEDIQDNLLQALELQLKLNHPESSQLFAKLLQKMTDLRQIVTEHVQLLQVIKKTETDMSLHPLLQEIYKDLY
Outline: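 Split-YFP (IFP1/IFP2) PPARg/SRC-1 reporter, HEK293T, 37 °C, 5% CO2; 8 h compound; formaldehyde fix + Draq5; high-content imaging, N/C ratio, ≥350 cells/image, positive direction vs DMSO.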

[2] = target: Peroxisome proliferator-activated receptor gamma (Homo sapiens) (UniProt P37231); experiment: OT_PPARg_PPARgSRC1_1440: Odyssey Thera (OT) 24-hour Protein-Complementation Assay for Peroxisome Proliferator-activated Receptor Gamma/ SRC-1 Co-activator (AID 2283388);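 further: nuclear to cytoplasmic ratio of reconstituted Venus YFP fluorescence in fixed imaged cells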
Outline: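 Readout: nuclear-to-cytoplasmic 488 nm fluorescence ratio, ≥350 cells per image, 8 images per well, after 24 h compound exposure of HEK293T expressing PPARg/SRC-1 split-YFP fusions. Activity fitted in positive direction against DMSO.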

[3] = CEETOX_H295R_ANDR: CeeTox H295R High-throughput Steroidogenesis Assay for Androstenedione (ANDR) (AID 2283436; active means hit-call score of the fitted dose curve at least 0.9, where 1 is the maximum; inactive means score below 0.9); settings: actives raise or lower the signal
Outline: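 H295R cells, following OECD 456 with minor changes, exposed to chemicals for 48 h. Androstenedione in the medium was quantified by HPLC-MS/MS after MTBE extraction. Fitting was bidirectional versus DMSO; chemicals were diluted until MTT viability was ≥70%.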

[4] = CEETOX_H295R_CORTIC: CeeTox H295R High-throughput Steroidogenesis Assay for Corticosterone (CORTIC) (AID 2283437; active means hit-call score of the fitted dose curve at least 0.9, where 1 is the maximum; inactive means score below 0.9;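 further: corticosterone secreted into medium quantified by mass spectrometry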); settings: actives raise or lower the signal
Outline: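 H295R adrenal cells prestimulated 48 hours with 10 uM forskolin, then exposed 48 hours to chemical in 0.1% DMSO. Corticosterone in medium measured by HPLC-MS/MS after MTBE extraction; MTT viability in the same wells; bidirectional fit versus DMSO.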

[5] = CEETOX_H295R_CORTISOL: CeeTox H295R High-throughput Steroidogenesis Assay for Cortisol (AID 2283438; active means hit-call score of the fitted dose curve at least 0.9, where 1 is the maximum; inactive means score below 0.9;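 further: cortisol secreted into medium quantified by LC-MS/MS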); settings: actives raise or lower the signal
Outline: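 Human adrenocortical H295R cells (passage ≤10) received test chemicals for 48 h after forskolin priming. Secreted cortisol was measured by LC-MS/MS.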

[6] = CEETOX_H295R_PROG: CeeTox H295R High-throughput Steroidogenesis Assay for Progesterone (PROG) (AID 2283442; active means hit-call score of the fitted dose curve at least 0.9, where 1 is the maximum; inactive means score below 0.9;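 further: human H295R adrenal cells primed with 10 µM forskolin before dosing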); settings: actives raise or lower the signal
Outline: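 Progesterone read-out: HPLC-MS/MS on MTBE extracts of conditioned medium after 48 h chemical exposure of forskolin-primed (10 uM, 48 h) H295R cells. Gain or loss of signal was fitted relative to DMSO baseline.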

**Q.** With `CC1(C)[C@H](C(=O)O[C@H](C#N)c2cccc(Oc3ccccc3)c2)[C@@H]1/C=C(\Cl)C(F)(F)F` as the compound, how does the outcome [1] read?
**A.** Its outcome is “inactive”.

**Q.** And the outcome [2]?
**A.** The outcome was “inactive”.

**Q.** For `N#CCCC(Br)(C#N)CBr` (centres undefined), which outcome [1] is on record?
**A.** The outcome was “inactive”.

**Q.** What about the outcome [2] of the same compound?
**A.** Its outcome is “inactive”.

**Q.** With `Nc1ncn[nH]1` as the compound, how does the outcome [1] read?
**A.** Its outcome is “inactive”.

**Q.** And the outcome [2]?
**A.** Its outcome is “inactive”.

**Q.** For `O=c1[nH]c(=O)n(Cl)c(=O)n1Cl`, which outcome [1] is on record?
**A.** The outcome was “inactive”.

**Q.** What about the outcome [2] of the same compound?
**A.** The outcome was “inactive”.

**Q.** Which results are given for `COCCl`?
**A.** outcome [1]: inactive; outcome [2]: inactive

**Q.** Which results are given for `CCC[CH2][Sn]([CH2]CCC)([CH2]CCC)[CH2]CCC`?
**A.** outcome [1]: inactive; outcome [2]: inactive

**Q.** What does the source list for `C=CC(Cl)CCl` (centres undefined)?
**A.** outcome [1]: inactive; outcome [2]: inactive

**Q.** Which outcome [1] does the source give for `Cc1cc(Cl)ccc1OC(C)C(=O)O` (centres undefined) here?
**A.** Its outcome is “inactive”.

**Q.** What about the outcome [2] of the same compound?
**A.** The outcome was “inactive”.

**Q.** Which outcome [1] does the source give for `N#CCC#N` here?
**A.** Its outcome is “inactive”.

**Q.** What about the outcome [2] of the same compound?
**A.** Its outcome is “inactive”.

**Q.** With `CN(N=O)C(N)=O` as the compound, how does the outcome [1] read?
**A.** Its outcome is “inactive”.

**Q.** And the outcome [2]?
**A.** Its outcome is “inactive”.

**Q.** For `O=C(CCl)Nc1ccccc1`, which outcome [1] is on record?
**A.** The outcome was “inactive”.

**Q.** And the outcome [2]?
**A.** Its outcome is “inactive”.

**Q.** Which outcome [1] does the source give for `O=C(O)COc1cc(Cl)c(Cl)cc1Cl` here?
**A.** The outcome was “inactive”.

**Q.** And the outcome [2]?
**A.** The outcome was “inactive”.

**Q.** For `Cc1cc(Cl)ccc1OCCCC(=O)O`, which outcome [1] is on record?
**A.** Its outcome is “inactive”.

**Q.** What about the outcome [2] of the same compound?
**A.** Its outcome is “inactive”.

**Q.** Which outcome [1] does the source give for `CC(O)(CS(=O)(=O)c1ccc(F)cc1)C(=O)Nc1ccc(C#N)c(C(F)(F)F)c1` (centres undefined) here?
**A.** The outcome was “inactive”.

**Q.** And the outcome [2]?
**A.** The outcome was “inactive”.

**Q.** For `O=S1OC[C@@H]2[C@H](CO1)[C@]1(Cl)C(Cl)=C(Cl)[C@@]2(Cl)C1(Cl)Cl` (some centres undefined), which outcome [1] is on record?
**A.** The outcome was “inactive”.

**Q.** What about the outcome [2] of the same compound?
**A.** Its outcome is “inactive”.

**Q.** And the AC50 [3]?
**A.** Its AC50 is 50 µM (active).

**Q.** And the outcome [4]?
**A.** The outcome was “inactive”.

**Q.** What about the AC50 [5] of the same compound?
**A.** The AC50 was 38.3 µM (active).

**Q.** What about the AC50 [6] of the same compound?
**A.** The AC50 was 8.22 µM (active).

**Q.** For `Nc1ccc(N)cc1`, which outcome [1] is on record?
**A.** Its outcome is “inactive”.

**Q.** What about the outcome [2] of the same compound?
**A.** Its outcome is “inactive”.

**Q.** With `CNC(=O)O/N=C/C(C)(C)S(C)(=O)=O` as the compound, how does the outcome [1] read?
**A.** The outcome was “inactive”.

**Q.** And the outcome [2]?
**A.** Its outcome is “inactive”.

**Q.** What does the source list for `O=C(O)COc1ccc(Cl)cc1`?
**A.** outcome [1]: inactive; outcome [2]: inactive

**Q.** Which outcome [1] does the source give for `N#CS` here?
**A.** The outcome was “inactive”.

**Q.** What about the outcome [2] of the same compound?
**A.** The outcome was “inactive”.

**Q.** Which results are given for `O=C1c2ccccc2C(=O)C1C(=O)C(c1ccccc1)c1ccc(Cl)cc1` (centres undefined)?
**A.** outcome [1]: inactive; AC50 [2]: 69.3 µM (active)

**Q.** For `O=C(CBr)c1ccc(O)cc1`, which outcome [1] is on record?
**A.** Its outcome is “inactive”.

**Q.** What about the outcome [2] of the same compound?
**A.** The outcome was “inactive”.

**Q.** With `COc1nn(C(=O)NS(=O)(=O)c2ccccc2OC(F)(F)F)c(=O)n1C` as the compound, how does the outcome [1] read?
**A.** Its outcome is “inactive”.

**Q.** And the outcome [2]?
**A.** The outcome was “inactive”.

**Q.** With `OCCCCO` as the compound, how does the outcome [1] read?
**A.** The outcome was “inactive”.

**Q.** What about the outcome [2] of the same compound?
**A.** Its outcome is “inactive”.

**Q.** Which outcome [1] does the source give for `O=[N+]([O-])c1ccccc1O` here?
**A.** Its outcome is “inactive”.

**Q.** And the outcome [2]?
**A.** Its outcome is “inactive”.

**Q.** Which results are given for `O=S1(=O)OC(c2cc(Br)c(O)c(Br)c2)(c2cc(Br)c(O)c(Br)c2)c2ccccc21`?
**A.** AC50 [1]: 46.5 µM (active); AC50 [2]: 51.9 µM (active)

**Q.** Which outcome [1] does the source give for `O=C(NC(=O)c1c(F)cccc1F)Nc1ccc(Cl)cc1` here?
**A.** Its outcome is “inactive”.

**Q.** What about the outcome [2] of the same compound?
**A.** The outcome was “inactive”.

**Q.** For `O=CCCl`, which outcome [1] is on record?
**A.** The outcome was “inactive”.

**Q.** What about the outcome [2] of the same compound?
**A.** Its outcome is “inactive”.

**Q.** For `CC(C)N(C(=O)CCl)c1ccccc1`, which outcome [1] is on record?
**A.** Its outcome is “inactive”.

**Q.** What about the outcome [2] of the same compound?
**A.** Its outcome is “inactive”.

**Q.** With `O=[N+]([O-])c1ccc(Cl)c([N+](=O)[O-])c1` as the compound, how does the outcome [1] read?
**A.** The outcome was “inactive”.

**Q.** And the outcome [2]?
**A.** The outcome was “inactive”.

**Q.** Which outcome [1] does the source give for `CCN(CCO)CCO` here?
**A.** Its outcome is “inactive”.

**Q.** And the outcome [2]?
**A.** The outcome was “inactive”.
